According to the supplement of paper PMC3334620:
Over roughly 33,000 sequences, “E-score (-0.5 to 0.5)” has its median near -0.01; the highest 2% begin near 0.26. The sample holds the highest values, similar sequences and a random draw of the others, so the mix is not that of the screen.

Target: Ste12 (UniProt P13574)
Test: PBM E-score (8-mer binding enrichment) (E-score (-0.5 to 0.5)); higher = stronger / more preferred TF binding
Conditions: protein concentration: 200 nM; construct: GST-DNA-binding domain
Procedure, shortened: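 For each ungapped eight-base word taken together with its reverse complement, the Universal PBM Analysis Suite assigned an E-score. Binding data came from GST-tagged yeast transcription factors, applied at about 100-200 nM, on universal all-10-mer Agilent arrays made double-stranded by primer extension. Fluorescent anti-GST marked bound protein, and scans were normalised with masliner.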

Sequence of UniProt P13574 (P13574 whole entry): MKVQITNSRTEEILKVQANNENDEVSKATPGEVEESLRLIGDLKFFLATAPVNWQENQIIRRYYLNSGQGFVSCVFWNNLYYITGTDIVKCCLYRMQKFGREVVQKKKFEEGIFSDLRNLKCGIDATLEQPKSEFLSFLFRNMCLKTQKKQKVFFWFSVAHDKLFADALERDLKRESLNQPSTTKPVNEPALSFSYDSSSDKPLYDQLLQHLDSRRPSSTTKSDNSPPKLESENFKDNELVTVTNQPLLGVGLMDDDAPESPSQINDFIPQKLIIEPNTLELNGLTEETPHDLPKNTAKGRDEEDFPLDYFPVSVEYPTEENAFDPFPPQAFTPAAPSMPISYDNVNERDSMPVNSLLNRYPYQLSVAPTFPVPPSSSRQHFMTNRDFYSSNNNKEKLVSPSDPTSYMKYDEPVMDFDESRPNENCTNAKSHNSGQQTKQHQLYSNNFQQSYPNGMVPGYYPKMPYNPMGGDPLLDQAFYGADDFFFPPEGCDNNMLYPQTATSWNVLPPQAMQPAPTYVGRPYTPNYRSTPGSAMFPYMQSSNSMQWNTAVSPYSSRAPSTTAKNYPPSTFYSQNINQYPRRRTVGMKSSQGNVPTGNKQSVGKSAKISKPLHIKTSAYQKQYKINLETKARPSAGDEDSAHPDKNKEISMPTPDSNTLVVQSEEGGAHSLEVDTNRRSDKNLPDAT

| Sequence | PBM E-score |
| --- | --- |
| ACTGTGGA | -0.123 |
| CAAGTTCG | -0.0514 |
| TGTGGAAA | 0.286 |
| GTGATACA | 0.195 |
| ACGTAGCG | -0.0127 |
| AAGTTTCC | 0.11 |
| GAGTAAGC | -0.0348 |
| CGAATCCG | 0.0624 |
| ACCGTTTA | 0.059 |
| AACGATCG | 0.0136 |
| TACCAGCA | -0.0129 |
| TGTTTCAA | 0.484 |
| ACGTTTCG | 0.297 |
| GTGAAAAC | 0.0815 |
| AGTAACAA | 0.0502 |
| GAAAAGCA | 0.0143 |
| GAGAAAAA | 0.147 |
| AAGTAAAC | 0.0949 |
| GACAGAAA | 0.168 |
| ACTTGGAT | 0.0871 |
| AAACGGCG | 0.149 |
| GCGTTTGA | 0.0907 |
| TACAAACA | 0.21 |
| TATTTTCA | 0.201 |
| CACTCAAA | 0.0429 |

| Sequence | PBM E-score |
| --- | --- |
| GTTAATAA | 0.0895 |
| GAAACCCA | 0.246 |
| GGGGTGGA | 0.00832 |
| GTTTAAAA | 0.3 |
| GATACAAA | 0.134 |
| ATTAATTA | 0.237 |
| AAAAACAA | 0.251 |
| CGCCCCTA | 0.214 |
| AGGGAGGA | -0.192 |
| ACATTAAA | 0.196 |
| GATCTGCC | 0.0158 |
| TACTTCCA | 0.0198 |
| AAAACATG | 0.324 |
| AGTTTTAA | 0.212 |
| ACTGTTTA | 0.165 |
| CCGAAAAA | 0.269 |
| CACACCCG | 0.0642 |
| AAAACCTA | 0.283 |
| CGTATAAC | -0.0972 |
| CCCGCCCC | 0.32 |
| GCCGAAAC | 0.178 |
| TATTTTAA | 0.301 |
| CATTTCAG | 0.0948 |
| GAAACAGA | 0.287 |
| CGCCCCAC | 0.272 |

| Sequence | PBM E-score |
| --- | --- |
| ATGTAACG | 0.241 |
| CTGTTGGA | 0.0959 |
| ATTAATAA | 0.289 |
| ATTTGCTA | 0.0107 |
| CAAATCGA | 0.0344 |
| CGTGGGGA | 0.0623 |
| GAGTATCC | -0.127 |
| CATTAAAA | 0.27 |
| CGTGTTTC | 0.36 |
| AGTTTTAG | 0.12 |
| CTCCCGTC | 0.0578 |
| GAAACCGA | 0.267 |
| CAAACGGA | 0.0164 |
| ACTACATG | 0.0147 |
| ACATCCCC | 0.321 |
| GAAGACTA | -0.0635 |
| CCTTTACA | -0.103 |
| GTGTATCA | 0.301 |
| AAATTTGC | 0.0182 |
| GGCGCTTA | 0.0142 |
| CTTCAAAC | 0.218 |
| ATTAATCG | 0.273 |
| GATAAATA | 0.215 |
| AAACAACC | 0.277 |
| ATGTTGCG | 0.139 |

| Sequence | PBM E-score |
| --- | --- |
| AACAAATG | 0.176 |
| CCGGGCAA | -0.0289 |
| AGTTTCAA | 0.307 |
| AATTTATA | 0.274 |
| AAATATAC | 0.225 |
| ACATACAT | 0.263 |
| TCTACAAA | 0.138 |
| GGAAACAA | 0.13 |
| CCGTTAAG | -0.177 |
| CCAGGAGA | -0.24 |
| GGTAACAC | 0.0298 |
| GAGGTAGC | -0.239 |
| CCGTTTCG | 0.164 |
| GAAACCTC | 0.318 |
| CCCGCGCC | 0.168 |
| CTAAAAAG | 0.218 |
| ATATTGAT | 0.248 |
| CATCAAAA | 0.221 |
| AATATCAC | 0.107 |
| ATCGTTTG | 0.0575 |
| AGATAGAA | -0.0615 |
| ACCATACG | -0.0611 |
| ATCCAAGA | 0.136 |
| ACAAGCAA | -0.00365 |
| CCAGCTCA | -0.194 |

| Sequence | PBM E-score |
| --- | --- |
| AAAAATTT | 0.138 |
| TCCTAAGA | -0.00559 |
| AAACAAGC | 0.202 |
| CGATACAA | 0.0267 |
| TATCGAAA | 0.258 |
| ATTTGAAC | 0.123 |
| AATTTCAT | 0.0623 |
| CCGTTGAA | 0.0239 |
| CACTCCAG | -0.019 |
| CAAACCTC | -0.105 |
| CACGTTAC | 0.0456 |
| GATACATC | 0.0608 |
| TGGGCCAA | -0.177 |
| GGTTAAAA | 0.256 |
| CATACCAA | -0.0054 |
| CGTCGCCC | -0.121 |
| AACTGGTA | -0.00841 |
| GAGACCTA | -0.0109 |
| TACTGATA | 0.198 |
| ATTTCGAA | 0.253 |
| CTTTGATA | 0.179 |
| GTGAGACA | 0.256 |
| CCTTTCAA | -0.0319 |
| ATTGCTGC | -0.00539 |
| AATATCAA | 0.283 |

| Sequence | PBM E-score |
| --- | --- |
| AAGCCGGC | 0.0834 |
| AGGTTTCA | 0.451 |
| GACTGCCA | 0.107 |
| ATTCAAAG | 0.145 |
| ATAGCAAA | 0.0867 |
| GGAACTAC | -0.105 |
| CGCGCGCG | 0.262 |
| GCATTTTA | 0.165 |
| ATACGTGG | -0.0972 |
| ATCATAAG | 0.0492 |
| ATAACTAT | 0.0787 |
| ATTGCGAC | 0.277 |
| CAGCGATC | -0.00075 |
| GGAGCTTA | -0.219 |
| CGGATGAA | 0.268 |
| GTGGGCGA | -0.0639 |
| ATAACCAA | 0.294 |
| CGTTCGCA | -0.119 |
| CCCTCCTC | 0.0435 |
| AGTGCGCC | -0.156 |
| TATAATAA | 0.141 |
| AATTAATA | 0.359 |
| ACCCGACA | 0.0405 |
| AACGTTGG | 0.038 |
| CGGGGAAA | 0.272 |

| Sequence | PBM E-score |
| --- | --- |
| CATGGATC | -0.0524 |
| CGCTCCTC | -0.106 |
| CTTAAAAG | -0.0909 |
| AACGCTTA | -0.0484 |
| ACCCCACT | 0.0311 |
| ACTGGTCT | -0.117 |
| AATTTTAC | 0.251 |
| CAGCCATC | -0.0408 |
| ACTCCCCG | 0.07 |
| CAAAAACG | 0.177 |
| GTAATTTA | 0.223 |
| CTTGTTCA | -0.105 |
| ACGTTTCA | 0.48 |
| ATAAGCAA | 0.148 |
| TGTGTGAA | 0.284 |
| ATGGGAAT | -0.202 |
| AACTCGTA | 0.143 |
| CACACTTC | 0.00873 |
| TATGGACA | -0.00254 |
| GGGTGGAC | -0.226 |
| ATAGACGC | 0.0365 |
| ACTTGAAT | 0.0108 |
| TGATTAAA | 0.158 |
| CTAAAACA | 0.355 |
| GTTTGATA | 0.301 |

| Sequence | PBM E-score |
| --- | --- |
| CCCTAGTA | 0.0343 |
| ATTCGAAT | 0.268 |
| TATTAAAA | 0.341 |
| CATAAAAC | 0.28 |
| AGGGCCAC | -0.202 |
| TTCATAAA | 0.324 |
| ATGTCTTA | 0.134 |
| GAATCTGA | -0.0846 |
| AAAAATTC | 0.224 |
| CTGTTTGC | -0.0149 |
| ATACAAAA | 0.209 |
| CTCGACTA | 0.0414 |
| AATTTTGG | 0.104 |
| ATGACATA | 0.222 |
| CTGTTTCA | 0.484 |
| GCTAACCC | -0.192 |
| GAATTCTC | 0.262 |
| GTATGAAC | -0.018 |
| ACCACCGG | -0.0277 |
| AGACTGCT | 0.0365 |
| CATAAAAA | 0.175 |
| AAGAAATC | -0.0981 |
| CGCCGGCC | -0.00587 |
| GAATAATC | 0.00357 |
| AGCTGAAG | -0.127 |

| Sequence | PBM E-score |
| --- | --- |
| CTCATAAA | -0.00236 |
| CAACACCG | -0.103 |
| CCTTGTGC | -0.0236 |
| AGTTTCCG | 0.148 |
| ATATTATA | 0.18 |
| GCCTGTTA | 0.00489 |
| ATGTCTCA | 0.289 |
| ATTATTAC | 0.269 |
| CGAATACA | 0.0383 |
| CCGCCTTA | 0.0555 |
| CGCCTCTA | -0.0334 |
| GCAATCCC | 0.0206 |
| CTTTAGCC | -0.029 |
| CACTGAAG | -0.03 |
| AACTGTAA | 0.328 |
| ACACATCC | -0.0267 |
| ACCCAGAT | 0.0125 |
| TCAAAAGA | 0.202 |
| ATTATCCA | 0.0202 |
| AGTGGAAA | -0.0995 |
| CCGAAACC | 0.142 |
| AGTTTCGC | 0.184 |
| TAATCGAA | 0.185 |
| ACAATTAC | 0.087 |
